Tgondii IFNg: T. gondii growth inhibition with IFN-gamma, primary screen, cell-based; activity change, negative = inhibition, % (no concentration beside the values); Toxoplasma gondii growth in IFN-gamma-treated host cells; hits give low values; hit rate 3.8% among 69,000; in the data active = activity change below about -70%, passing the limit was not always enough;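 note: host cells are HeLa cells infected with Toxoplasma gondii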
An asterisk follows results filed as active; i = inactive; ! = not active in a repeat. The sample as a whole holds a higher share of hits than the screen did.

SMILES	Tgondii IFNg
S=C(NCCc1ccccn1)NC1CC2CCC1C2 (centres undefined)	62
Cc1cccc(S(=O)(=O)Nc2ccc3c(c2)CCC(=O)N3C)c1	52
Cc1ccc(CN2CC3CN(Cc4cccc(F)c4)CC3C2)s1 (centres undefined)	-55
Cc1cc(-c2ccc(-c3ccn[nH]3)cc2)cnc1-n1cnnc1	-77*
CS(=O)(=O)N1CCC(NCc2cnn(Cc3ccccc3)c2)CC1	-2
COc1cccc(-c2nn(CC3CC3)c3c2[C@@H]2CN(C(=O)c4ccccc4)C[C@@H]2C3)c1	-20
O=C(/C=C/c1ccc2c(c1)OCO2)N1CCCCC1	95
COc1ccccc1NC(=O)c1ccc2nsnc2c1	70
CC/C(=C(/CC)c1ccc(O)cc1)c1ccc(O)cc1	-51
Cc1onc(C(C)C)c1C(=O)N1CCC(c2cc(C(F)(F)F)c3c(N)[nH]nc3n2)CC1	-75*
CN(C)CC1(O)CCN(C(=O)c2ccc(-c3nnn(C)n3)cc2)C1 (centres undefined)	21
COc1ccc(C2(C(=O)NC3C=CS(=O)(=O)C3)CCCC2)cc1 (centres undefined)	11
O=C(Cc1cccc2ccccc12)N1CCN(S(=O)(=O)c2cc3c4c(c2)CCN4C(=O)CC3)CC1	-21
CC(C(=O)N1CCCC(COc2ccccc2F)C1)n1cc(Cl)cn1 (centres undefined)	3
C[N+](C)(CCOc1ccccc1)Cc1ccccc1	85
O=C1CCCN1CC1CCN(C(=O)c2ccc(N3CC(O)C3)nc2)CC1	9
COC(=O)C1(Cc2ccccc2Br)CCOCC1	11
CC(C)(C)c1cc(-c2cc(C(F)(F)F)[nH]n2)c2c(c1)C(C)(C)CC2	-87*
CC(O)(c1ccncc1)c1nccs1 (centres undefined)	7
Cc1noc(C)c1C(=O)Oc1ccccc1	-14
COc1ccc(-n2nc(C(=O)O)nc2C)cc1	24
CCOc1cccc(CC(=O)N2CCc3c([nH]c4ccccc34)C2c2cccnc2)c1OCC (centres undefined)	11
CC[C@@H](Cn1nc(-c2ccc(F)c(F)c2)ccc1=O)NC(=O)C(C)(C)C	-59
COc1cccc(CNC(=O)c2c(O)c3cccnc3n(-c3ccc(F)cc3)c2=O)c1	163
CN(C)[C@@H]1CCN(c2ncccn2)[C@H]1Cc1cnn(C)c1	3
SMILES	Tgondii IFNg
Cc1nc(-n2cnnc2)ccc1-c1ccnc2c1ccn2C	-97*
COc1ccc(OC)c(-c2cc(C(=O)NC(C)c3ccc4c(c3)CCC4)[nH]n2)c1 (centres undefined)	75
O=C1CN(C(=O)CSc2nc(C3CCCCC3)nc3ccccc23)c2ccccc2N1	-98*
CC1=CC(C)(C)N=C(SCc2c(F)cccc2Cl)N1c1cc(Cl)cc(Cl)c1	-9
CNC(=O)c1ccc(CNC(=O)c2[nH]c3ccc(C)cc3c2C)o1	-108*
CC1(C)CC[C@]2(C(=O)O)CC[C@]3(C)C(=CC[C@@H]4[C@@]5(C)CC[C@H](O)C(C)(C)[C@@H]5CC[C@]43C)[C@@H]2C1	-72*!
CN1C(=O)CCc2cc(NC(=O)CCCc3ccccc3)ccc21	81
COc1ccc(-c2nc3c(s2)CN(S(=O)(=O)c2ccc(Cl)cc2)CC3)cc1	16
C=C(C)[C@@H]1CC[C@]2(CO)CC[C@]3(C)[C@H](CC[C@@H]4[C@@]5(C)CC[C@H](O)C(C)(C)[C@@H]5CC[C@]43C)[C@@H]12	3
O=C(Nc1cccc(Cl)c1)C1Cn2ccnc2C2(CCN(C(=O)c3ccno3)CC2)O1 (centres undefined)	-43
Cc1nc(CN(C)C(=O)C(C)n2ccnc2C(C)C)cs1 (centres undefined)	16
COCC1c2c(cnn2CC2CCOCC2)CCN1Cc1ccco1 (centres undefined)	23
CCCCOc1cc(C(=O)OCCN(CC)CC)ccc1N	-4
CO[C@H]1CCN(C(=O)Cc2ccsc2)[C@H]1Cc1ccncc1	-40
O=C(NCc1ccco1)c1c(O)c2cccnc2n(-c2ccc(F)cc2)c1=O	-79*
Nc1nc2ccc(OC(F)(F)F)cc2s1	-94*!
COC(C)c1cccc(-c2cnc(-n3cnnc3)c(C)c2)c1 (centres undefined)	-11
CC(=O)O[C@H]1C[C@@H](O)C(C)(C)C2C[C@@H](OC(C)=O)[C@]3(C)C(CC[C@@]4(C)[C@H](c5ccoc5)OC(=O)C5OC543)[C@]21C (some centres undefined)	18
O=C(c1cccc(F)c1)N1CCc2c([nH]c3ccccc23)C1c1ccccc1 (centres undefined)	-46
CCc1ccc(NC(=O)N2C[C@H]3C[C@H](C(=O)NCC4CC4)[C@@H](C2)O3)cc1	0
Cc1cccnc1CN1CCN(C(=O)c2sc(Cc3ccccc3)nc2C)CC1	1
CCn1c(-c2cc(NC(=O)c3cccnc3)n[nH]2)cc2ccccc21	-105*
Cc1cc(CC(C)NC(=O)c2cc(COc3cccc(F)c3)[nH]n2)n[nH]1 (centres undefined)	1
Cc1ncc(CO)c(CN2CCC(C(O)c3cccs3)CC2)c1O (centres undefined)	-1
CN1C(=O)c2ccccc2C(=O)[C@@]2(C)CN(C(=O)c3ccccc3)C[C@@H]12	-50
SMILES	Tgondii IFNg
Nc1cccc(-c2nc3ccccc3[nH]2)c1	52
CN(C)CC1(O)CCCN(C(=O)c2cnc3ccccn3c2=O)CC1 (centres undefined)	2
CN(C)c1nc(-c2cnn(C)c2)nc2c1CN(Cc1ccc(F)cc1)CC2	-12
Cc1cccn2c(CNC(=O)c3ccc(C#CC(C)(C)O)o3)cnc12	-20
c1ccc(-n2ncnc2-c2csc(-c3ccncc3)n2)cc1	-93*
Cc1c(Cc2c(Cl)cccc2Cl)c(=O)oc2cc(O)ccc12	-71*
O=C(c1ccoc1)N1CCOC2(CCCN(c3cnccn3)C2)C1 (centres undefined)	46
CCOC(=O)c1nc(Nc2ccc(CC)cc2)c2ccccc2n1	-38
CCOc1ccc(-c2nc(Cn3nnc(C(=O)Nc4cccc(SC)c4)c3C)c(C)o2)cc1	2
c1csc(-c2nc3ccc4ccccc4c3c3c2CCC3)c1	121
Cc1noc(C)c1NC(=O)Nc1ccc2c(c1)C(=O)N([C@H](C)CO)C[C@@H](C)[C@H](CN(C)S(=O)(=O)c1cccs1)OCCCC[C@H](C)O2	442
CCOc1ccc(C2c3[nH]c4ccccc4c3CCN2C(=O)COC)cc1 (centres undefined)	i
COCC1CN(C(=O)/C=C/c2cccs2)Cc2cncn2C1 (centres undefined)	0
CC(C)c1cc(CN2CCC(c3ccnc(-c4cccc(O)c4)c3)C2)on1 (centres undefined)	-59
COCCN1C(=O)CCc2cc(NC(=O)c3cc(Cl)ccc3OC)ccc21	-25
c1cncc(-c2nccn2CCn2ccnc2)c1	-4
Nc1c2c(nc3ccccc13)CCCC2	-16
Cc1cc(=O)c2cc(Cl)ccc2s1	59
COc1ccc(CC(=O)NCCc2csc(-c3cccc(F)c3)n2)cc1OC	58
COc1ccc(Oc2cccc(CN3CCNC(C(=O)NC4CC4)C3)c2)cc1 (centres undefined)	-6
Cc1cccn2c(CNC(=O)c3cc(COc4cccc(F)c4)[nH]n3)cnc12	-1

Source: PubChem
